Sfp inh: blocks B. subtilis Sfp PPTase activity. Q9F4F7. Biochemical Sfp PPTase activity, qHTS. Potency, µM, inactives show largest response in the series, negative = inhibition, usual class: inhibitors. 310,000 compounds, 3.5% hits. AID 1490;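 further: the enzyme is Sfp with the accession as filed and its product quenches rhodamine fluorescence; potency means the concentration at half of the fitted maximal effect; 0% = enzyme reaction without inhibitor and -100% = no enzyme wells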
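Fluorescence-quenching assay with 15 nM Sfp, 5 uM rhodamine-CoA and 12.5 uM BHQ-2-labelled ybbR peptide in pH 7.6 Hepes/MgCl2 buffer. Enzyme was pre-incubated with compound for 15 min at room temperature. Rate was taken from the 30-min fluorescence change (525/598 nm).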
FBPA coupling cs: coupling enzyme interference in Giardia aldolase counter-screen | coupling enzyme system counterscreen, AmpLite Red fluorescence | AID 2472 | 290,000 compounds, 0.67% hits | activity change, negative = inhibition, % at 58.2 µM, hits read low; in the data active means activity change below about -30%
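Fluorescence at 525 nm excitation and 598 nm emission measured inhibition of the coupled detection system without aldolase. Compounds (at 57.5 uM final) were preincubated 10 min at room temperature with coupling enzyme reagent before a 20 min substrate/AmpLite Red step.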
JMJD2E inh: inhibitors of human JMJD2E histone demethylase; 230,000 compounds, 1.6% hits; B2RXH2; JMJD2E catalytic domain, FDH-coupled NADH fluorescence (FDH is formaldehyde dehydrogenase); AID 2147; Potency, µM (doses to about 57.1 µM), for inactives: at the highest dose activity change, negative = inhibition, usual class: inhibitors; active means well fitted inhibition curve with a large enough effect, not every such curve was filed as active; inconclusive means small, poorly fitted or top-dose-only effect, or another doubt; inactive means no such curve, though single readings can be large or run the other way;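 further: potency means the concentration at half of the fitted maximal effect; 0% = wells with enzyme and -100% = buffer wells without enzyme; nearly all actives have a fitted effect of over 50% in size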
Target sequence (B2RXH2 1-337 limits assumed): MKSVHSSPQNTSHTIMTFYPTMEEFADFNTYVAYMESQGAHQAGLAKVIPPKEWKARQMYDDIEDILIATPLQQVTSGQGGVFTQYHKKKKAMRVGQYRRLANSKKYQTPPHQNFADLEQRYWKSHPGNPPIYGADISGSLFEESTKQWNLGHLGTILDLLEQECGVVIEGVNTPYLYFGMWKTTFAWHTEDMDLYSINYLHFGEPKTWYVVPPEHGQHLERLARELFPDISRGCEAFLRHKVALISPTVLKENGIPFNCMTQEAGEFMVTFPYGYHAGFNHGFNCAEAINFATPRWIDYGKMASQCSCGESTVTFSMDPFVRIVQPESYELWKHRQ
Tau fluor counter: counter-screen for tau fibril formation inhibitors. tau K18 P301L Alexa594 fluorescence, heparin fibrillization. Potency, µM (series often up to 57.7 µM), for the others: at the highest dose activity change, negative = decrease. 280,000 compounds, 0.93% hits; further: potency means the concentration at half of the fitted maximal effect; nearly all actives have a fitted effect of over 55% in size
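Human K18 P301L tau (15 uM unlabeled plus 0.24 uM Alexa 594-labeled, final) in 100 mM sodium acetate pH 7 was mixed with compound and 20 uM heparin and incubated 6 hr at 37 C.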
Tau ThT inhib: inhibitors of human tau fibril formation, thioflavin T binding; P10636; recombinant tau K18 P301L (four-repeat tau fragment), heparin-induced fibrillization, ThT fluorescence; Potency, µM (highest dose often 57.4 µM), inactives show at the top dose activity, negative = inhibition, actives largely listed as inhibitors; 270,000 compounds, 2.1% hits; AID 1460; further: potency means the concentration at half of the fitted maximal effect; nearly all actives have a fitted effect of over 55% in size
Target sequence (P10636 561-689 P618L limits assumed): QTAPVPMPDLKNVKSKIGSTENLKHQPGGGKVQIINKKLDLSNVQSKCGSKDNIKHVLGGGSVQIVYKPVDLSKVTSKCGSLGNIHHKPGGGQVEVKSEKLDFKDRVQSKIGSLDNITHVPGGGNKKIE
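Tau K18 P301L fragment (15 uM unlabeled plus 0.24 uM Alexa 594-labeled) in 100 mM sodium acetate pH 7 with compound, fibrillization induced by 20 uM heparin for 6 hr at 37 C. Thioflavin T (30 uM) added, fluorescence read after 1 hr (ex 450, em 510 nm).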
Tau fibril FP: tau fibrillization inhibition (FP) | P10636 | K18 P301L tau heparin fibrillization, Alexa594 FP, 6 h | Potency, µM (series often up to 57.7 µM), for inactives: at the highest dose activity, negative = inhibition, most hits filed as inhibitors | 280,000 compounds, 0.39% hits | AID 1468; further: potency means the concentration at half of the fitted maximal effect; nearly all actives have a fitted effect of over 55% in size
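Steps: dispense K18 P301L tau (15 uM plus 0.24 uM Alexa 594 tracer, final) in pH 7 sodium acetate; add compound; add heparin (20 uM final); incubate 6 hr, 37 C; add ThT (30 uM final); after 1 hr ambient, read FP.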
The depositor's hits bear a star; ? = inconclusive; · = no result shown; [ ] = dose if it differs, or a comment. This is a sample that favours compounds with a hit; in the whole collection about 5.3% have one here. Unless noted, the call rests on the fitted dose curve; in most records, active means well fitted curve in the direction sought with a large enough effect; inconclusive means small, poorly fitted or top-dose-only effect, or another doubt; inactive means no such curve, though single readings can be large; an effect the other way counts as inactive or inconclusive. Unless noted, on the % scale 0 is the no-effect control and ±100 the full control effect.

SMILES	Sfp inh	FBPA coupling cs	JMJD2E inh	Tau fluor counter	Tau ThT inhib	Tau fibril FP
NNC(=O)c1sc(-c2ccccc2)cc1N	6.0%	-0.8	?	-20.2%	?	13.0%
COc1ccc(CCN2C(=O)/C(=C\c3ccco3)SC2=S)cc1OC	17.8µM*	-7.7	-12.8%	?	?	1.2%
COc1cc(NC2=Nc3cccc4cccc2c34)cc(OC)c1OC	-1.6%	-12.8	-4.8%	5.9%	3.1%	1.5%
COC(=O)c1cccnc1-n1c(=O)c2cccnc2n(CC(=O)Nc2ccccc2F)c1=O	·	·	·	-9.7%	-3.8%	-4.5%
Cc1[nH]c2ccccc2c1/C=N/Nc1ccc([N+](=O)[O-])cc1S(=O)(=O)Nc1ccc(Cl)cc1	3.8%	-0.1	1.8%	3.16µM*[quencher]	3.16µM*	1.6%
Cc1ccc(-c2nc3ncccn3c2NC(=O)C2CC2)cc1	17.0%	1.0	?	5.9%	4.1%	2.3%
CC1(C)Cc2c(c(N3CCOCC3)nc3snc(Br)c23)CO1	44.7µM*	5.9	-5.0%	-3.4%	?	-12.9%
CCOc1ccc(CCNC(=O)c2sc3nc4n(c(=O)c3c2C)CCCC4)cc1	·	·	·	-6.6%	-11.8%	-6.6%
COC(=O)c1cc(=O)nc2sc(-c3ccc(F)cc3)nn12	22.4µM*	-0.2	?	-9.5%	-15.5%	3.8%
O=S(=O)(/N=C(\Sc1ccc(Cl)cc1)c1ccccc1)c1ccccc1	56.2µM*	3.3	?	-11.1%	35.5µM*	?
COCCn1nnnc1CN(Cc1cc2cc(OC)c(OC)cc2[nH]c1=O)C1CCCC1	-2.7%	2.3	?	-2.1%	-0.5%	-10.4%
CC(C)=CCc1c2c(c3occ(-c4ccc(O)c(O)c4)c(=O)c3c1O)C=CC(C)(C)O2	36.8%	-10.7	?	3.55µM*[quencher]	?	25.1µM*
CCCCOC(=O)CSc1nc(N)c(C#N)c(-c2ccc(OCC)cc2)c1C#N	5.8%	-2.0	?	-19.8%	-4.1%	?
CC(C)COc1ccc(C(=O)Nc2sc3c(c2C(=O)O)CC(C)(C)OC3)cc1	-22.8%	9.6	3.5%	?	15.8µM*	-8.3%
CCC(c1nnnn1Cc1ccco1)N(CCN1CCOCC1)Cc1cc2cc(C)ccc2[nH]c1=O (centres undefined)	44.7µM*	-6.4	?	-4.8%	?	-13.8%
CCC(=O)Nc1ccccc1-c1nc2ccccc2n(CC(=O)c2ccc(Cl)cc2)c1=O	·	·	·	-7.9%	-9.8%	2.0%
Cc1ccc(S(=O)(=O)NCCc2sc3nc(-c4ccccc4)nn3c2C)cc1C	·	·	·	-21.9%	-8.6%	-12.7%
O=C(Nc1cc(S(=O)(=O)Nc2ccc(Cl)cc2)ccc1O)c1ccc(S(=O)(=O)N2CCCCCC2)cc1	3.16µM*	5.5	-18.8%	?	?	?
COc1ccc2nc(N=Nc3ccc(O)c4ccccc34)sc2c1	-4.5%	-4.2	-16.2%	?	2.51µM*	-14.7%
Cc1cccc(C)c1OC(=O)CSc1nnc(CNC(=O)c2ccccc2)o1	·	·	·	-23.6%	?	-6.4%
C1CCC(C(C[C@@H]2CCCCN2)C2CCCCC2)CC1	1.9%	0.5	0.8%[25.5 µM]	·	·	·
CC(C)(C)NCC(O)COc1ccc(NC(=O)NC2CCCCC2)cc1 (centres undefined)	14.1%	·	·	·	·	·
Cc1ccc(Nc2ncnc3c2nc2n3CCCC2)c(Br)c1	·	·	·	14.3%	6.9%	6.1%
COC(=O)c1sccc1-c1ccc(/C=N/OC(=O)c2ccccc2)o1	50.1µM*	-0.9	?	-28.8%	?	-5.4%
COc1ccc(Nc2nc(-c3cccs3)nc3ccccc23)cc1	-5.3%	1.0	?	10µM*[quencher]	?	15.0%
SMILES	Sfp inh	FBPA coupling cs	JMJD2E inh	Tau fluor counter	Tau ThT inhib	Tau fibril FP
Cc1cc(Nc2cccc(Cl)c2)nc2ccc(NC(=O)c3cccnc3)cc12	·	·	·	7.94µM*[quencher]	?	-12.1%
Cc1cc(O)c(CN2CCN(c3ccccc3)CC2)c2oc(=O)cc(C)c12	·	·	·	-1.9%	0.4%	-7.7%
O=C(CSc1nc(-c2ccccc2)[nH]c1-c1ccccc1)Nc1ccc2c(c1)OCCO2	·	·	·	10µM*[quencher]	?	-14.0%
CC(=O)Oc1ccc(OC(C)=O)c(SCCCCCN2CCOCC2)c1	79.4µM*	-14.8	-11.0%	-8.2%	-23.8%	-5.4%
O=C1CC(c2ccccc2)Cc2[nH]c(=O)c(C(=O)Nc3ccc(OC(F)(F)F)cc3)cc21 (centres undefined)	·	·	·	-6.6%	-5.1%	-8.6%
Cc1[nH]n(-c2ccc(Cl)cc2)c(=O)c1N=Nc1cccnc1	7.7%	-0.8	-3.7%	-2.7%	·	-7.1%
CCOC(=O)c1ccc2c(c1)N(Cc1ccc(F)cc1Cl)C(=O)c1ccccc1S2(=O)=O	·	·	·	-28.6%	-9.5%	?
Cc1cc(Br)cc2c1N(Cc1ccccc1OC(C)C)C(=O)C2=O	·	·	·	?	25.1µM*	?
O=C(CCC(=O)Nc1ccccc1)NNS(=O)(=O)c1ccc(Cl)cc1	56.2µM*	·	·	·	·	·
CCOc1cc(C=C(C(=O)OC)C(=O)OC)ccc1OCc1ccc([N+](=O)[O-])cc1	5.1%	0.4	2.6%	-25.6%	12.6µM*	17.4%
Cc1nc(N2CCOCC2)c2nc(-c3ccccc3)n(CC(C)(C)CN(C)C)c2n1	11.8%	0.5	?	-2.3%	1.8%	3.9%
C/C=C(\C)C(=O)N[C@@H](C)CN1C2=NC[C@H](C(C)C)N2C[C@H]1Cc1ccc(OC)cc1	39.8µM*	-0.6	-0.3%	-3.8%	-6.5%	-0.3%
COC(=O)/C=C1/SC(=NC(=O)c2ccc(OC)cc2)NC1=O	-18.3%	·	·	·	·	·
O=C(CSc1ccc(-c2ccco2)nn1)Nc1ccc(F)cc1	28.2µM*	·	·	·	·	·
O=C1C(c2[nH]c3ccc(S(=O)(=O)O)cc3c2O)=Nc2ccc(S(=O)(=O)O)cc21	22.4µM*	-37.5*	·	-22.2%	8.91µM*	?
CCC(C)c1cc([N+](=O)[O-])cc([N+](=O)[O-])c1OC(=O)OC(C)C (centres undefined)	-12.2%	-7.7	·	·	·	·
Cc1nc(N)sc1-c1csc(NCc2ccccc2)n1	39.8µM*	-27.2	?	?	20µM*	?
C[C@@H]1C[C@](C)(C(=O)c2ccco2)C=C1c1ccco1	-5.5%	0.2	-9.2%	-2.8%	-17.8%	-8.1%
O=[N+]([O-])C1=CC=C2C(=NC3(CCCCC3)N2O)C1=NCCc1ccccc1	13.7%	-64.5*	-5.4%	-20.9%	?	7.7%
COc1cccc(C(=O)Oc2ccc(/C=N/Nc3ccc(C(=O)O)cc3)cc2OC)c1	?	5.8	·	·	·	·
O=c1c2c(-c3ccc(Cl)cc3)csc2ncn1/N=C/c1cccc([N+](=O)[O-])c1O	-6.1%	7.5	-15.0%	-10.6%	15.8µM*	1.1%
Cc1ccc(CNc2nc(-c3cccnc3)nc3ccccc23)cc1	89.1µM*	1.2	·	·	·	·
Cc1cc(C)c(Cc2c(C)nc3c(C(=O)NCc4ccco4)cnn3c2C)c(C)c1	56.2µM*	-0.4	?	-14.2%	?	-15.7%
Cc1cn2c(=O)cc(COc3cccc(NC(=O)c4ccc(C(C)(C)C)cc4)c3)nc2s1	·	·	·	-24.6%	2.2%	-4.5%

Screens: PubChem, National Center for Advancing Translational Sciences (NCATS)
